Holding throughout (assay): NCI-60 one-dose screen, 48 h (100 = growth as untreated, 0 = no growth, -100 = all killed)
What all share (details): 10 µM unless noted

Assay [1] has as its system NCI-H23 lung.
Assay [2] deals with NCI-H226 lung.
Assay [3] concerns NCI-H322M lung.
Assay [4] relates to HOP-62 NSCLC.
The test system of assay [5] is NCI-H460 lung.
Assay [6] has as its system HOP-92 NSCLC.
Assay [7] deals with NCI-H522 lung.
Assay [8] deals with A549/ATCC NSCLC.
Assay [9] relates to 786-0 renal.
The subject of assay [10] is COLO 205 colon.

The values that follow come from PubChem BioAssay (NCI).

About 83,000 compounds went through this panel and 20% of them were active in at least one assay; those are over-represented in the sample as a whole.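 Values shown are percent growth following 48 h exposure of cells in 96-well plates to a single concentration of compound; below 10 was considered active.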 A number with no mark means an inactive call. Active and inactive are the calls of the source.

As to `CSc1ccc(/C(=N/N=C(N)N)c2ccc(F)cc2)cc1`, the growth in [1] is -36.7% (active); in assay [2] it was 0.244% (active); in assay [3] it was 67.5%; in assay [4], 36.1%; in assay [5], 6.38% (active); in assay [6], 33.4%. The results for the growth in assay [7], in assay [8] and in assay [9] were 8.51% (active), 16.4% and 17.7%, respectively.
On to `Oc1ccc(-c2nc3ccc(/C(=N\N=C\c4ccc(Cl)cc4)c4ccccc4)cc3[nH]2)cc1`, for which the growth in assay [1] was 94.8%; in assay [2], 80.7%; in assay [3], 93.7%; in assay [4], 100%; in assay [5], 86.4%; in [6], 118%. The growth in assay [7] was 74.6%; in assay [8], 89.2%; in assay [9] it was 66.5%.
With `O=C(CSc1nc2ccccc2c(=O)n1-c1ccccc1)N/N=C/c1ccc(Oc2ccc(Cl)cc2)cc1`, the growth is 39.1% in assay [1]; 72.1% in assay [2]; 84.5% in assay [3]; 59.1% in assay [4]; 32.1% in [5]; 66.7% in [6]. Also, the figures for the growth in assay [7], in [8] and in assay [9] were 49.6%, 41.7% and 53.2%, respectively.
As to `CN1CCN(Cc2ccc(NC(=O)c3cncc(C#Cc4cnc5ccc(NCCO)nn45)c3)cc2C(F)(F)F)CC1`, the growth is -40.2% (active) in assay [1]; -14% (active) in assay [2]; -15% (active) in assay [3]; -41.5% (active) in [4]; -78% (active) in [5]; -27.1% (active) in [6]. For the same compound, the growth is -75.8% (active) in assay [7], 1.34% (active) in assay [8] and -17.9% (active) in [9].
Turning to `N#Cc1c(-c2cccs2)cc(-c2cnccn2)nc1SCC(=O)N/N=C/c1ccc(Cl)cc1`, the growth in [1] was 100%; in assay [2] it was 98.1%; in assay [3], 99.3%; in assay [4], 99.1%; in [5], 103%; in assay [6], 89.4%. Moreover, the results for the growth in assay [7], in [8] and in [9] were 93.7%, 94.6% and 93.9%, respectively.
With `COc1ccc(N2CCN(C3=C(Cl)C(=O)c4ncccc4C3=O)CC2)cc1`, the growth in assay [1] is 55.9%; in assay [2] it was 94%; in assay [3], 97.2%; in assay [4], 85.4%; in assay [5], 52.7%; in assay [6] it was 96.2%. Further, the growth in [7] was -9.71% (active); in [8] it was 96%; in assay [9], 107%; in assay [10] it was 30.5%.
For the compound `COC(=O)N1CCN(CCNCc2ccc(NC(=O)c3ccc(C)c(C#Cc4cnc5cccnn45)c3)cc2C(F)(F)F)CC1`, the growth in assay [1] was 36.2%; in assay [2], 31.1%; in [3], 75.3%; in assay [4], 24.9%; in assay [5], 22.2%; in assay [6] it was 12.2%. The growth in assay [7] was 30.2%; in [8], 27.9%; in [9], 38.2%.
On to `CN1CCN(c2ccc(Nc3nc(NCCNS(=O)(=O)c4ccccc4)c4sccc4n3)cc2)CC1`, for which the growth was 97.5% in assay [1]; 94.2% in [2]; 94.9% in [3]; 98.7% in assay [4]; 104% in assay [5]; 57.3% in assay [6]. Moreover, the growth was 95% in [7], 104% in assay [8] and 99.2% in [9].
With `CC1=C(C)C(=O)C(Nc2ccc(C)c(C)c2)=C(Br)C1=O`, the growth in [1] is 76.9%; in [2], 89.6%; in assay [3], 102%; in assay [4], 104%; in assay [5] it was 99.6%; in assay [6] it was 3.51% (active). In addition, the growth in assay [7] was 97.2%; in [8], 103%; in assay [9], 105%; in assay [10] it was 116%.
`O=C1Nc2ccccc2/C1=N\c1nnc(-c2ccccc2)o1`: the growth in assay [1] was 91.8%; in assay [2], 88.7%; in assay [3] it was 86.8%; in [4], 82.6%; in [5], 99.2%; in assay [6], 72.2%. Further, the figures for the growth in assay [7], in assay [8] and in [9] were 88.4%, 103% and 108%, respectively.
In the case of `COc1ccc(NC2=C(Br)C(=O)C(C)=C(C)C2=O)cc1OC`, the growth was 89.8% in assay [1]; 88.2% in assay [2]; 106% in assay [3]; 104% in assay [4]; 101% in assay [5]; -60.8% (active) in assay [6]. Moreover, the growth in assay [7] was 89.6%; in assay [8], 98.7%; in assay [9] it was 106%.
As to `C=C(C=O)[C@@H]1CC[C@]2(C(=O)O)CC[C@]3(C)C(CC[C@@H]4[C@@](C)(CCC#N)[C@H](C(=C)C=O)CC[C@]43C)[C@@H]12` (stereo not given in full), the growth in [1] was 17.6%; in [2], -16.4% (active); in assay [3], 98.6%; in [4], 115%; in assay [5], 96.7%; in assay [6] it was 13.6%. For the same compound, the growth in assay [7] is 81.4%; in [8], 82.7%; in assay [9], 59.7%.
Turning to `CN(C)CCCOc1ccc(C(=C(c2ccccc2)C2CCCC2)c2ccc(OCCCN(C)C)cc2)cc1`, the growth in assay [1] was -78.8% (active); in [2], -67.5% (active); in [3] it was -97% (active); in [4], -72.6% (active); in assay [5], -62.6% (active); in [6], -76.3% (active). For the same compound, the growth in assay [7] is -89.8% (active); in assay [8] it was -79.2% (active); in assay [9], -80.4% (active).
For `O=C(O)CC1CCN(c2ccc3nnc(Cl)n3n2)CC1`, the growth was 93.9% in [1]; 98.7% in assay [2]; 96.2% in assay [3]; 93.3% in [4]; 108% in assay [5]; 96.2% in [6]. Further, the figures for the growth in [7], in [8] and in assay [9] were 96%, 103% and 100%, respectively.
As for `Fc1ccc2nc(-c3cnn4cccnc34)sc2c1`, the growth is 93.3% in [1]; 83.1% in assay [2]; 67.5% in assay [3]; 85.1% in assay [4]; 88.2% in [5]; 78.9% in assay [6]. In addition, the growth in [7] was 93.5%; in [8] it was 81%; in assay [9], 101%.
`COc1ccccc1Cn1cc(C#N)c(N)c1C(=O)c1ccc(Br)cc1`: the growth in assay [1] is 91.8%; in [2], 89.5%; in assay [3], 94.6%; in assay [4], 104%; in assay [5], 96.4%; in [6] it was 100%. Moreover, the values for the growth in assay [7], in assay [8] and in assay [9] were 89.5%, 101% and 102%, respectively.
On to `CC(=O)/C(N=Nc1ccc2oc(=O)ccc2c1)=C(\C)O`, for which the growth is 27.5% in assay [1]; 42.6% in assay [2]; 55.1% in [3]; 26.2% in assay [4]; 14.6% in [5]; 2.61% (active) in [6]. For the same compound, the growth in [7] is 31%; in [8] it was 23.6%; in [9], 37.5%.
`Cn1ncc2c(C(=O)c3ccc(F)cc3)nc(C(C)(C)C)nc21`: the growth is 95.8% in assay [1]; 101% in assay [2]; 97.8% in assay [3]; 94.8% in [4]; 101% in assay [5]; 56.4% in assay [6]. For the same compound, the growth in assay [7] is 91.8%; in [8], 91.9%; in assay [9] it was 101%.
For `NS(=O)(=O)c1nnc(/N=C/c2c(O)[nH]c3ccccc23)s1`, the growth in [1] is 96.3%; in assay [2], 95%; in [3] it was 104%; in assay [4], 86.6%; in assay [5], 105%; in assay [6] it was 88.1%. The figures for the growth in [7], in assay [8] and in [9] were 99.9%, 108% and 98.2%, respectively.
As for `NC(=S)n1c(=O)n(-c2cccc(C(F)(F)F)c2)c(=O)c2cc(-c3ccc(F)cc3F)ccc21`, the growth in assay [1] was -5.28% (active); in [2], 9.53% (active); in assay [3] it was 6.11% (active); in assay [4], 1.42% (active); in assay [5] it was 6.23% (active); in [6], -29.9% (active). The growth was -4.04% (active) in assay [7], 7.29% (active) in assay [8] and 11.4% in assay [9].
For `C/C(CC1(O)C(=O)Nc2ccccc21)=N\O` (stereo not given), the growth in assay [1] is 101%; in assay [2] it was 98%; in [3] it was 102%; in assay [4] it was 95.2%; in [5] it was 101%; in assay [6], 93.9%. The figures for the growth in assay [7], in assay [8] and in assay [9] were 91.3%, 102% and 101%, respectively.
As for `O=S(=O)(NCCCNc1nccc(-c2[nH]c(-c3ccccc3)nc2-c2ccc(F)c(O)c2)n1)c1cccc(F)c1`, the growth in assay [1] was 90.4%; in assay [2] it was 96.7%; in assay [3], 103%; in assay [4], 116%; in assay [5], 78%; in assay [6], 94.6%. The growth is 87.5% in [7], 92.4% in assay [8] and 101% in [9].
Turning to `COc1ccc([C@H]2C(=O)N(c3cc(OC)c(OC)c(OC)c3)[C@@H]2c2ccc(OC)c(O)c2)cc1`, the growth is 24.4% in assay [1]; 41.8% in assay [2]; 43.3% in assay [3]; 26.7% in assay [4]; 4.38% (active) in assay [5]; 6.76% (active) in assay [6]. The values for the growth in [7], in assay [8] and in [9] were -49.2% (active), 21.6% and 6.39% (active), respectively.
For `COc1ccc(-c2cc(-c3ccc(N4CCOCC4)cc3)n3c(n2)nc2ccccc23)cc1OC`, the growth is 98% in assay [1]; 85.7% in [2]; 94.6% in assay [3]; 94.8% in assay [4]; 86.3% in assay [5]; -4.32% (active) in [6]. Moreover, the growth in assay [7] was 87.7%; in assay [8], 82.5%; in assay [9] it was 84.7%; in assay [10] it was 108%.
On to `CC(C)(C)OC(=O)Nc1ccc(-c2cccc(Oc3ccc4nnc(Cl)n4n3)c2)cc1`, for which the growth in assay [1] was 69.7%; in [2], 66.4%; in assay [3], 101%; in assay [4] it was 104%; in [5], 82.4%; in assay [6] it was 42.3%. Further, the results for the growth in [7], in assay [8] and in assay [9] were 64.9%, 85.6% and 81.9%, respectively.
As to `CC(C)C(/C=C/c1[nH]ncc1-c1cc(Cl)ccc1O)N1CCOCC1` (stereo not given), the growth in assay [1] was 96.7%; in assay [2], 85.2%; in assay [3], 88.7%; in assay [4], 92.3%; in [5], 105%; in [6] it was 88.4%. Moreover, the growth is 95.8% in [7], 96.7% in assay [8] and 101% in assay [9].
For `CC(=C(c1ccc(OCCCN(C)C)cc1)c1ccc(OCCCN(C)C)cc1)c1ccc(Cl)cc1`, the growth was 84.8% in [1]; 95.5% in [2]; 95.1% in [3]; 99.5% in [4]; 99.6% in assay [5]; 77.9% in [6]. Further, the growth in assay [7] was 94.1%; in [8], 79.8%; in assay [9], 87.4%.
On to `O=C(CSc1nc2ccccc2c(=O)n1-c1ccccc1)Nc1ccc(S(=O)(=O)Nc2nccs2)cc1`, for which the growth in [1] is 86.1%; in [2], 73.6%; in assay [3] it was 77%; in assay [4], 80.4%; in assay [5] it was 85.2%; in assay [6] it was 89.4%. In addition, the growth is 26.7% in assay [7], 84.4% in [8] and 66.1% in assay [9].
